This is an account of results in PubChem BioAssay (EPA / NIEHS).

Active and inactive are the calls of the source. How the source made its calls: active means hit-call score of the fitted dose curve at least 0.9, where 1 is the maximum; inactive means score below 0.9.

Read-out in the test: Insulin-like growth factor-binding protein 1 (IGFBP1), IGFBP1 (gene 3484)
The experiment in a line: LTEA_HepaRG_IGFBP1: Life Technologies and Expression Analysis (LTEA) Assay for Insulin-like growth factor-binding protein 1 (IGFBP1) using HepaRG (AID 2283508). The note with it: mRNA level, 48 h; actives raise or lower the signal. On the procedure: LTEA_HepaRG is a cell based, multiplexed-readout assay that uses HepaRG, a human liver cell line, with measurements taken at 48 hours after chemical dosing on a 96-well plate.LTEA_HepaRG_IGFBP1 is one of 102 assay component(s) measured in the LTEA HepaRG cell culture assay. It is a marker of Cell proliferation, survival, death.Data from the assay component LTEA_HepaRG_IGFBP1 was analyzed into 1 endpoint. This assay endpoint, LTEA_HepaRG_IGFBP1, was analyzed with bidirectional fitting relative to DMSO as the negative control and baseline of activity. Using a type of inducible reporter, measures of mRNA induction for gain or loss-of-signal activity can be used to understand regulation of transcription factor activity. To generalize the intended target to other relatable targets, this assay endpoint is annotated to the transporter intended target family, where the subfamily is hormone carrier protein.
A total of 1060 chemcials from the ToxCast library were tested in eight-point concentration-response experiments. Cell culture and cytotoxicity assays were conducted at Thermo Fisher Scientific's Custom Services facility (Madison, WI). A single lot of human HepaRG cells (Thermo Fisher Scientific, Frederick, MD) was used for the cell culture experiments. 96-well format collagen type I coated plates of human HepaRG cells were prepared using established methods. Briefly, cryopreserved HepaRG cells were thawed, plated at a density of approximately 100,000 cells/well in HepaRG Thaw, Plate, and General Purpose media (HPRG770, Thermo Fisher Scientific), and incubated for 48 hours. 0.5% DMSO was selected as vehicle control to balance the requisite need of DMSO in HepaRG cultures to maintain differentiation (for example, baseline metabolism, proportions of hepatocytes vs. cholangiocytes), while enabling further hepatic receptor pathway activation (for example, PXR and CAR) in response to chemical exposure. 48 hours after plating, the culture medium was replaced with HepaRG Serum-Free Incudtion Media. Cells were exposed to each test chemical in duplicate and maintained in CO2 incubators for another 48 hours. Chemical plates were thawed to room temperature and 200x concentrations of treatment groups were prepared. 8-point conentration-reponse curves were made with the highest exposure at 100 uM, followed by half-log dilutions, all in 0.5% DMSO. Each test plate contained variouse controls, induction positive controls (1mM phenobarbital), cytotoxicity positive controls ([…] aflatoxin B1), vehicle controls (0.5% DMSO), and total lysis controls (0.5% DMSO). Cell morphology images were taken using an Essen IncuCyte FLR automated microscope, with six 96-well plates imaged in about 24 minutes. Images were captured and exported and JPEG files. Spent culture media was transfered to black-well plates for the LDH assay, and remaining media was sorted at -80 C for later use. Cells were treated with RLT buffer and frozen until shipped for gene expression analysis. Total RNA was isolated from the cell suspension in 75 uL of Buffer RLT (Qiagen, Germantown, MD 20874) by Quintiles/Expression Analysis (Durham, NC) using a custom isolation procedure. Total RNA from each plate well was transferred to a preamplification plate. Fluidigm's 96.96 Dynamic ArrayTM (Fluidigm, Amsterdam, the Netherlands) technology was used for gene expression analyses by quantitative reverse transcription polymerase chain reaction (qRT-PCR, performed by Quintiles/Expression Analysis, Durham, NC)89. Standard TaqManTM Assays (Applied Biosystems/ThermoFisher Scientific, Foster City, CA) were used to assess the expression of 93 genes selected based on their selectivity and sensitivity to important hepatic receptors known to be modulated by environmental chemicals; importance in human hepatocyte functionality; and hepatotoxicity. […]
Regarding `Cc1ccccc1CO[C@@H]1C[C@@]2(C(C)C)CC[C@]1(C)O2`, the result was inactive. `O=C(O)C(F)(F)C(F)(F)C(F)(F)C(F)(F)C(F)(F)C(F)(F)C(F)(F)C(F)(F)F`: the AC50 is 86.1 µM (active).

Take `O=NN(c1ccccc1)c1ccccc1`: the outcome was inactive. The same measure, in the same setting: the same measure for `Cc1ccc(O)c(C)c1`: “inactive”.

Consider `O=S(=O)(O)C(F)(F)C(F)(F)C(F)(F)C(F)(F)C(F)(F)C(F)(F)F`, for which the result was inactive.

Consider `ClC1=C(Cl)[C@]2(Cl)[C@@H]3[C@@H](Cl)[C@H]4O[C@H]4[C@@H]3C1(Cl)C2(Cl)Cl`, for which the outcome was inactive. Still for that read-out and setting: as for `ClC(Cl)=C(c1ccc(Cl)cc1)c1ccc(Cl)cc1`, the entry is “inactive”.

In the case of `Cc1cc(O)ccc1Cl`, the result was inactive. Same read-out and setting: as for `CC(C)(c1ccccc1)c1ccc(O)cc1`, the entry is “inactive”. Consider `CC#Cc1cc(C)nc(Nc2ccccc2)n1`, for which the AC50 was 21.9 µM (active). In the case of `CC1=C2C[C@H]3[C@@H](CC=C4C[C@@H](O)CC[C@@]43C)[C@@H]2CC[C@]12O[C@@H]1C[C@H](C)CN[C@H]1[C@H]2C`, the call was inactive. The same measure, in the same setting: as for `CC(C)C(=O)OCC(C)(C)C(OC(=O)C(C)C)C(C)C` (stereo not given), the entry is “inactive”; as for `COS(=O)(=O)OC`, “inactive”; as for `CCOCCOC(C)=O`, “inactive”.

With `Cc1cccc(C)c1N`, the call was inactive. The same measure, in the same setting: as for `CCOC(=O)C(O)(c1ccc(Cl)cc1)c1ccc(Cl)cc1`, the entry is “inactive”.

As for `NS(=O)(=O)C(F)(F)C(F)(F)C(F)(F)C(F)(F)C(F)(F)C(F)(F)C(F)(F)C(F)(F)F`, the AC50 was 21.6 µM (active). The same measure, in the same setting: the same measure for `CO/C=C(/C(=O)OC)c1ccccc1COc1cccc(C(F)(F)F)n1`: 8.19 µM (active). In the case of `Cc1cccc([N+](=O)[O-])c1`, the molecule was classed as inactive.

Take `CC(C)(O)C(=O)Nc1ccc([N+](=O)[O-])c(C(F)(F)F)c1`: the AC50 is 0.0432 µM (active). Consider `Oc1c(Cl)c(Cl)c(Cl)c(Cl)c1Cl`, for which the AC50 is 7.05 µM (active). Take `C=CC(=O)NCNC(=O)C=C`: the molecule was called inactive.

In the case of `CCCCCCCCCc1ccc(O)cc1`, the molecule was classed as inactive. Turning to `CCC(C)(c1ccc(O)cc1)c1ccc(O)cc1`, the call was inactive. The same measure, in the same setting: as for `CCSC(=O)N(CC)C1CCCCC1`, the entry is “inactive”.

Regarding `CCNc1nc(NC(C)C)nc(SC)n1`, the call was inactive. The same measure, in the same setting: the same measure for `CCCCCCOC(=O)c1ccccc1C(=O)OCCCCCC`: “inactive”.

In the case of `CCCN(CCC)N=O`, the call was inactive. Turning to `Nn1cnnc1`, the result was inactive. `O=C(N[C@H]1CN2CCC1CC2)c1cc2ccoc2cn1`: the molecule was classed as inactive. On the same count and under the same terms, as for `Oc1ccc(Cl)cc1Cl`, the entry is “inactive”; as for `CCC(=O)O[C@H]1CC[C@H]2[C@@H]3CCC4=CC(=O)CC[C@]4(C)[C@H]3CC[C@]12C`, “inactive”. In the case of `O=C(NC(=O)c1cc(F)c(F)cc1Cl)Nc1cc(F)ccc1N1CCC(C(=O)O)CC1`, the outcome was inactive. The same measure, in the same setting: the same measure for `O=C(O)C(F)(F)C(F)(F)C(F)(F)C(F)(F)C(F)(F)F`: “inactive”. For the molecule `Clc1ccc(C(Cl)(Cl)Cl)cc1`, the molecule was classed as inactive. In the case of `CCC(C)c1cc([N+](=O)[O-])cc([N+](=O)[O-])c1O` (stereo not given), the AC50 was 4.09 µM (active). As for `CCOP(=S)(OCC)SCSC(C)(C)C`, the outcome was inactive. As to `N#Cc1ccc(N(CC(N)=O)CC(F)(F)F)cc1C(F)(F)F`, the molecule was classed as inactive. As for `C[C@]12CCC(=O)C=C1CC[C@@H]1[C@@H]2CC[C@]2(C)C(=O)CC[C@@H]12`, the outcome was inactive. As for `ClC1=C(Cl)[C@]2(Cl)[C@@H]3[C@@H]4C[C@@H]([C@H]5O[C@@H]45)[C@@H]3[C@@]1(Cl)C2(Cl)Cl`, the molecule was classed as inactive.
